Hit rate of the full screen: of about 2,300 compounds, about 55 (2%) were called active.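 How the source made its calls: active means share of green or green-and-red cells above 9 and 9% in run 1 or 4 and 3% in run 2; inactive means the rest, inconclusive results apart.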 These entries were drawn from the full list.

This test is described as follows: inducers of myeloid progenitor differentiation, confirmation, cell-based, GFP/Mac1 flow cytometry, cherry pick 01 (AID 651706).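 On differentiation response: plate controls were double positive share in DMSO wells for no effect and share in positive control wells for full effect.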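 On double positive cells: share of live cells carrying both lysozyme GFP and MAC1 staining after four days.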 The note with it: ER-HoxA9 myeloid progenitors, stronger effect = higher value; differentiation response: GFP/Mac1 double-positive flow; double positive cells: measured here: percent double positive cells. (A flow cytometer gives signals particle by particle.)
Regarding `O=C(Cn1cc(-c2nnnn2-c2ccc(Cl)cc2)c(=O)c2ccccc21)c1ccccc1`, the differentiation response was 3.55% (inactive) and the double positive cells stood at 2.6%.
On the same counts, the results for `Cc1nc(C)c(-c2nnc(-c3cccc(S(=O)(=O)N(C)C)c3)o2)cc1C(=O)NN` are 4.1% (inactive) and 1.3%.
On to `COc1ccc(C(C(=O)NCc2ccccc2)n2c(=O)c(-c3ccccc3)nc3ccccc32)cc1` (stereo not given), for which the differentiation response was 29.1% (inactive) and the double positive cells stood at 12.2%.
For `COc1cc(N=Cc2c(O)[nH]c3ccccc23)cc(OC)c1OC`, the differentiation response was 0% (inactive) and the double positive cells is 0%.
Taken in the same sequence, the figures for `Nc1nc(Nc2ccccc2F)nc(NC2CCCCC2)c1[N+](=O)[O-]` were 51.1% (inactive) and 25%.
As for `CCC1CCCCN1CCCNC(=O)Cn1nc(-c2ccccc2)ccc1=O` (stereo not given), the differentiation response is 3.1% (inactive) and the double positive cells amounted to 2.25%.
On the same counts, the results for `O=C(Nc1ccccc1N1CCN(c2ccccc2)CC1)c1cccc(F)c1` are 0.9% (inactive) and 0.65%.
On the same counts, the results for `Cc1ccc(-c2nc(C#N)c(NCCCn3ccnc3)o2)cc1` are 1.5% (inactive) and 1.1%.
Taken in the same sequence, the figures for `COc1ccccc1N1CCN(C(=O)c2cc(-c3ccc(Br)cc3)on2)CC1` were 1.9% (inactive) and 1.65%.
In the case of `COC(=O)CN(c1cccc(C(C)=O)c1)S(C)(=O)=O`, the differentiation response was 2.05% (inactive) and the double positive cells came to 1.5%.
Taken in the same sequence, the figures for `CCOC(=O)C1=C(CN2CCc3ccccc32)NC(=O)NC1c1cccc([N+](=O)[O-])c1` (stereo not given) were 12.3% (active) and 8.95%.
With `O=S(=O)(NCc1cccnc1)c1ccc(Cl)nc1`, the differentiation response was 1.35% (inactive) and the double positive cells came to 1.1%.
Regarding `Cn1c(CNC(=O)c2ccccc2F)nnc1SCc1ccc(F)cc1`, the differentiation response is 2.7% (inactive) and the double positive cells amounted to 1.1%.
On the same counts, the results for `CC(=O)Nc1ccc(S(=O)(=O)Nc2ccc(N3CCCCC3)cc2)cc1` are 0% (inactive) and 0%.
On the same counts, the results for `Cc1ccc(-n2nc3cc(C)c(NC(=O)c4cccnc4)cc3n2)cc1` are 5.4% (inactive) and 1.05%.
Taken in the same sequence, the figures for `N#CC1=C(N)Oc2c(sc3ccccc23)C1c1ccco1` (stereo not given) were 50% (inactive) and 25%.
As to `O=C(CCCN1C(=O)CCC1=O)Nc1ccc(Cl)c(C(F)(F)F)c1`, the differentiation response is 1.55% (inactive) and the double positive cells was 1.1%.
On the same counts, the results for `Cc1ccc2c(c1)C1C[N+](C)(CC(=O)c3ccccc3)CCC1N2C(=O)c1ccccc1Cl` (stereo not given) are 4.1% (inactive) and 2.05%.
On the same counts, the results for `Cc1cccc(OCC(O)CN2CCN(CCN3C(=O)c4cccc5cccc(c45)C3=O)CC2)c1C` (stereo not given) are 0.25% (inactive) and 0%.
Taken in the same sequence, the figures for `O=C(NC(=O)c1ccccc1)Nc1ccccc1O` were 5.8% (inactive) and 0.95%.
In the case of `Cc1ccc(Nc2cc(C)nc3c(C)ccc([N+](=O)[O-])c23)cc1`, the differentiation response was 11.4% (inactive) and the double positive cells stood at 0.55%.
On the same counts, the results for `CN1CCC(CN)(N2CCN(c3ccccc3)CC2)CC1` are 1.95% (inactive) and 1.25%.
On the same counts, the results for `COc1ccc(C(=O)N(Cc2ccccc2)c2ccc(C)cc2)cc1S(=O)(=O)N1CCOCC1` are 1.9% (inactive) and 0.95%.
On to `CCc1noc(C)c1C(=O)Nc1nc(-c2ccccc2)cs1`, for which the differentiation response was 1.4% (inactive) and the double positive cells was 1%.
Regarding `CCOC(=O)CC(=O)CSc1nc(-c2ccccc2)cc(-c2ccc(Cl)cc2)c1C#N`, the differentiation response was 1.35% (inactive) and the double positive cells was determined as 1.15%.
On the same counts, the results for `Cc1ccc2c(c1)c1ncn(Cc3ccc(F)cc3)c(=O)c1n2C` are 2% (inactive) and 0.8%.
Take `Cc1cc(C)n(C(=O)c2ccc(C)c(S(=O)(=O)N3CCOCC3)c2)n1`: the differentiation response is 1.9% (inactive) and the double positive cells was determined as 1.8%.
Taken in the same sequence, the figures for `CN(C(=O)CSc1nnc(C2CC2)n1C)C1CCCc2ccccc21` (stereo not given) were 2.6% (inactive) and 2.05%.
Regarding `N#C/C(=C/c1ccc(N2CCCCC2)o1)C(=O)NCCc1c[nH]c2ccccc12`, the differentiation response was 78.8% (inactive) and the double positive cells is 5.25%.
Taken in the same sequence, the figures for `COCCCn1c(=O)/c(=C/c2ccccc2OC(C)C)s/c1=C(\C#N)C(=O)Nc1ccc(C(=O)O)cc1` were 3.5% (inactive) and 1.7%.
Consider `CC(C)CC(COCc1ccc(Cl)cc1)N1CCN(C(=O)c2ccc(C(F)(F)F)cc2)CCC1=O` (stereo not given), for which the differentiation response is 2.15% (inactive) and the double positive cells was determined as 1.95%.
Turning to `CC(=O)Nc1ccc(S(=O)(=O)Nc2ccc(N3CCOCC3)c(F)c2)cc1`, the differentiation response was 1.45% (inactive) and the double positive cells was found to be 1%.
On the same counts, the results for `COc1ccccc1CNC(=O)c1cc(-c2cc(Cl)ccc2C)n[nH]1` are 0.15% (inactive) and 0%.
On to `O=C(NCC1CCCCC1)NCC1CCCCC1`, for which the differentiation response is 0.8% (inactive) and the double positive cells is 0.5%.
On the same counts, the results for `COc1ccc(-c2ccc(OC(=O)NC3CCS(=O)(=O)C3)cc2)cc1` (stereo not given) are 2.2% (inactive) and 0.5%.
Consider `O=C(CN1CCN(C2CCCCC2)CC1)Nc1ccccc1N1CCCCC1`, for which the differentiation response was 1.2% (inactive) and the double positive cells stood at 0.65%.
Consider `Nc1ccc2nc3c(=O)[nH]c(=S)[nH]c3nc2c1`, for which the differentiation response is 11.7% (inactive) and the double positive cells stood at 1.75%.
For the compound `CC(C)C(=O)N1CCN(c2nc(-c3ccccc3)c3c(c2C#N)CC(C)(C)OC3)CC1`, the differentiation response was 1.8% (inactive) and the double positive cells amounted to 1.6%.
On the same counts, the results for `Cc1ccc2nc(-c3ccccn3)cc(C(=O)Nc3ccc4c(c3)OCO4)c2c1` are 1.4% (inactive) and 0.8%.
`O=C(NCCN=C1NS(=O)(=O)c2ccccc21)c1ccc(S(=O)(=O)N2CCOCC2)cc1`: the differentiation response is 1.35% (inactive) and the double positive cells amounted to 1.3%.
Taken in the same sequence, the figures for `COc1ccc(-c2nnc(SCC(=O)c3cccs3)o2)c(OC)c1` were 4.75% (inactive) and 1.2%.
In the case of `O[C@H]1C[C@H](c2ccc(Cl)cc2)N(Cc2cccs2)C[C@@H]1n1cc(C2CC2)nn1`, the differentiation response is 18.4% (active) and the double positive cells is 13.1%.
Taken in the same sequence, the figures for `Cc1nn(-c2cc(Cl)ccc2N)c(=O)c2ccccc12` were 1.3% (inactive) and 1%.
On the same counts, the results for `CCN(CC)C(=O)CSC(Nc1cccc(F)c1)=C(C#N)C#N` are 13.7% (inactive) and 0.9%.
With `O=c1oc2ccccc2cc1-c1csc(Nc2ccc(O)cc2)n1`, the differentiation response is 27.4% (inactive) and the double positive cells came to 12.5%.
Taken in the same sequence, the figures for `CN(C(=O)c1cccc([N+](=O)[O-])c1)c1ccccc1C(=O)NCc1ccccc1` were 1.65% (inactive) and 1.35%.
For `Cn1c2ccccc2c2cc(/C=C(\NC(=O)c3ccccc3)C(=O)NCC(=O)O)ccc21`, the differentiation response is 3.05% (inactive) and the double positive cells was determined as 2.15%.
On the same counts, the results for `COc1ccc(S(=O)(=O)N2CCC(C(=O)N3CCc4ccccc4C3)CC2)cc1OC` are 1% (inactive) and 1%.
On the same counts, the results for `Cc1ccc(C)c(S(=O)(=O)N2CCN(c3ncnc4sccc34)CC2)c1` are 5.55% (inactive) and 0%.
On the same counts, the results for `O=S(=O)(c1ccc(Br)cc1)c1nc(-c2ccccc2)oc1NCc1cccnc1` are 50.5% (inactive) and 50.2%.
Regarding `CSc1nnc(-c2ccncc2)n1CCCN1CCCC1=O`, the differentiation response was 1.75% (inactive) and the double positive cells came out at 1.15%.
On the same counts, the results for `COc1cccc(NC(=O)[C@H](Cc2c[nH]c3ccccc23)NC(=O)[C@@H]2Cc3ccccc3CN2)c1` are 5% (active) and 4.8%.
Take `CC(=O)N1c2ccc(S(=O)(=O)N3CCCC(C(=O)Nc4cccc(F)c4)C3)cc2CC1C` (stereo not given): the differentiation response is 1.45% (inactive) and the double positive cells amounted to 0.95%.
On the same counts, the results for `C/C(=C\c1ccccc1)C1NC(=O)c2c(sc3c2CCCC3)N1` (stereo not given) are 1.1% (inactive) and 0.75%.
For `CCN(CC)CC(=O)c1c[nH]c2ccc(OC)cc12`, the differentiation response is 1.4% (inactive) and the double positive cells stood at 0.9%.
Taken in the same sequence, the figures for `CC(CNc1ccc([N+](=O)[O-])cc1)NC(=O)c1ccccc1Br` (stereo not given) were 1.65% (inactive) and 1%.
Taken in the same sequence, the figures for `CCOc1ccc(C(=O)Nc2ccc(S(=O)(=O)NCC3CCCO3)cc2)cc1OCC` (stereo not given) were 1.5% (inactive) and 1.2%.
Taken in the same sequence, the figures for `CC(C)(C)OC(=O)CNC(=O)c1[nH]cnc1C(=O)N[C@@H](Cc1ccccc1)C(=O)OCc1ccccc1` were 1.85% (inactive) and 1.95%.
Turning to `O=C(CN1C(=O)NC(Cc2c[nH]c3ccccc23)C1=O)Nc1ccccc1C(F)(F)F` (stereo not given), the differentiation response was 1.7% (inactive) and the double positive cells worked out at 1.2%.
Taken in the same sequence, the figures for `CCCC(=O)Nc1c(O)c2ccccc2[nH]c1=O` were 1.45% (inactive) and 1.1%.
Taken in the same sequence, the figures for `COc1ccc(C2CC(c3cccc(OC)c3)=NN2c2ccc(S(N)(=O)=O)cc2)cc1` (stereo not given) were 2.25% (inactive) and 1.4%.
Taken in the same sequence, the figures for `CC(C)c1nc2ccc(C(=O)O)cc2[nH]1` were 1.95% (inactive) and 1.8%.
For `COc1ccc2nc(N3CCN(C(=O)c4ccc([N+](=O)[O-])o4)CC3)sc2c1`, the differentiation response was 3.05% (inactive) and the double positive cells was 0%.
On the same counts, the results for `COc1cccc(NC(=S)NCc2ccccn2)c1` are 1.3% (inactive) and 1.3%.
Take `Cc1cc(NC(=O)CSc2nc(C(C)C)nc3sc4c(c23)CCC(C)C4)no1` (stereo not given): the differentiation response was 1.5% (inactive) and the double positive cells worked out at 1.25%.
On the same counts, the results for `CCc1c(C)sc(NC(=O)c2cccs2)c1C(N)=O` are 7.25% (inactive) and 5.9%.
On the same counts, the results for `CN1OC(COC(=O)c2ccc(Cl)cc2)CC1c1ccccc1` (stereo not given) are 1.05% (inactive) and 0.8%.
On the same counts, the results for `COc1cc(/C=C2/SC(=S)N(Cc3ccccc3)C2=O)cc(OC)c1O` are 2.8% (inactive) and 0.4%.
`CNc1nc(=O)n(C2CCCO2)cc1C` (stereo not given): the differentiation response is 2.7% (inactive) and the double positive cells came to 1.3%.
Taken in the same sequence, the figures for `CC#CC[N+](C)(C)CCCCCC` were 5.9% (inactive) and 3.9%.
With `Cc1cc(C)c(S(=O)(=O)NCC2CCC(C(=O)NCc3ccc4c(c3)OCO4)CC2)c(C)c1` (stereo not given), the differentiation response was 3.7% (inactive) and the double positive cells was 1.35%.
On the same counts, the results for `CNC[C@H]1Oc2c(NC(=O)C3CCCCC3)cccc2C(=O)N([C@H](C)CO)C[C@@H]1C` are 4.4% (inactive) and 3.95%.
Taken in the same sequence, the figures for `CCOc1ccc(NC(=O)CSc2nc3c(c(=O)n2-c2ccccc2OC)SCC3)cc1` were 2.25% (inactive) and 1.4%.
On the same counts, the results for `CCOC(=O)C(C(=O)OCC)C(C#N)c1ccccc1` (stereo not given) are 1% (inactive) and 0.7%.
Turning to `O=C(Nc1cccc2ncccc12)c1ccc(-c2ccc(Cl)cc2Cl)o1`, the differentiation response is 4.55% (inactive) and the double positive cells is 2.9%.
Taken in the same sequence, the figures for `Cc1cc(C)c(-c2csc(NC(=O)CCCc3nc4ccccc4c(=O)[nH]3)n2)c(C)c1` were 3.35% (inactive) and 0%.
On the same counts, the results for `CCOC(=O)c1c(-c2cccc(C)c2)csc1NC(=O)c1c(-c2ccccc2)noc1C` are 0.75% (inactive) and 0.25%.
Taken in the same sequence, the figures for `CC1(C)CC(=O)C2=C(C1)Nc1cc(C(=O)c3ccccc3)ccc1NC2c1ccccn1` (stereo not given) were 1.95% (inactive) and 1.65%.
Regarding `O[C@H]1CN(Cc2cccs2)[C@@H](c2ccc(Cl)cc2)C[C@@H]1n1cc(C2CC2)nn1`, the differentiation response is 1.4% (inactive) and the double positive cells is 1.1%.
On the same counts, the results for `CC1=C(C(N)=O)C(c2ccc3c(c2)OCO3)n2nc(-c3cccc(C)c3)nc2N1` (stereo not given) are 4.8% (inactive) and 5.05%.

Source of the values: PubChem BioAssay AID651706 (NMMLSC, 2012).
